# Measured values reported in article PMC4102417.
# System: murine 3T3 fibroblasts
# Experiment: primary screen, percent viability or growth; higher = less effect of the substance
# Method: Similarly, for measuring the cytotoxicity concentration (CC50) for 3T3 fibroblast cells, cultures were incubated with drugs for 72 hours and developed using Alamar Blue (Alamar Biosciences Inc, Sacramento, CA) as previously described.
row,Compound,Mammalian (3T3) cell % growth at 10 uM [%]
1,NCCCCNCCCN,41
2,COc1c2c(cc3occ(-c4ccc5c(c4)OCO5)c(=O)c13)OC(C)(C)C=C2,68.2
3,Oc1cc2c(cc1O)C1c3ccc(O)c(O)c3OCC1(O)C2 (centres unmarked),100
4,COc1cc(/C=C/C(=O)N2CCC=CC2=O)cc(OC)c1OC,1
5,CCCCC(CC)CNC(=N)NC(=N)NCCCCCCNC(=N)NC(=N)NCC(CC)CCCC.Cl.Cl (centres unmarked),12.3
6,COc1cc(O)c2c(=O)cc(-c3ccc(OC)c(-c4c(O)cc(O)c5c(=O)cc(-c6ccc([O-])cc6)oc45)c3)oc2c1.[K+],4.2
7,CN1CCCC1CCOC(C)(c1ccccc1)c1ccc(Cl)cc1 (centres unmarked),93.2
8,COc1c(O)cc2oc3cc(O)c(CC=C(C)C)c(O)c3c(=O)c2c1CC=C(C)C,5.5
9,COC(=O)CC1C(C)(C)C(OC(C)=O)C2C(OC(C)=O)C34OC2(O)C1(C)C3CCC1(C)C4=CC(=O)OC1c1ccoc1 (centres unmarked),89.7
10,O=c1c(O)c(-c2ccc(O)c(O)c2)oc2c(O)c(O)cc(O)c12,54.6
11,COc1cc(-c2cc(=O)c3c(O)c(OC)c(OC)c(OC)c3o2)cc(OC)c1OC,4
12,O=c1cc(-c2ccccc2)oc2cc(O)cc(O)c12,43
13,C=C1C2CCC3(C)C(c4ccoc4)OC(=O)CC13OC1CC(OC(C)=O)C(C)(C)C(CC(=O)OC)C12C (centres unmarked),84.1
14,COc1cc(O)c(C(=O)/C=C/c2ccc(O)c(OC)c2)c(OC)c1,10.2
15,CC1(C)C(=O)C=CC2(C)C1CC(=O)C1(C)C2CCC2(C)C(c3ccoc3)OC(=O)C3OC321 (centres unmarked),75.8
16,COc1cc2c(cc1OC)C1C(=O)c3ccc4c(c3OC1CO2)CC(C(C)C)O4 (centres unmarked),19.3
17,CCc1nc(N)nc(N)c1-c1ccc(Cl)cc1,97.6
18,C=CC(C)(O)CCC1C(=C)CCC2C(C)(CO)CCCC12C (centres unmarked),86.1
19,CC[C@H](C)C(=O)O[C@H]1CCC=C2C=C[C@H](C)[C@H](CC[C@@H]3C[C@@H](O)CC(=O)O3)[C@H]21,2.9
20,COC(=O)CC[C@@H](C)[C@H]1CC[C@H]2[C@@H]3CC[C@@H]4C[C@H](O)CC[C@]4(C)[C@H]3C[C@H](O)[C@]12C,100
21,Clc1ccc(C(OCCN2CCCCC2)c2ccccc2)cc1 (centres unmarked),100
22,O=C(/C=C/c1ccc(O)c(O)c1)OCCc1ccccc1,1.4
23,Cl.NCC(=O)c1ccccc1,85.5
